From PubChem BioAssay (NCATS) come the findings set out here.

Inconclusive results are not listed. Active and inactive are the calls of the source. Unless noted, the call rests on the fitted dose curve; in most records, active means well fitted curve in the direction sought with a large enough effect; inconclusive means small, poorly fitted or top-dose-only effect, or another doubt; inactive means no such curve, though single readings can be large; an effect the other way counts as inactive or inconclusive.

The target in assay [1] is Cytochrome P450 3A4 (Homo sapiens) (UniProt P08684). The assay can be described thus: qHTS Assay for Inhibitors and Substrates of Cytochrome P450 3A4 (AID 884). Further: nearly all actives have a fitted effect of over 50% in size. Further: potency means the concentration at half of the fitted maximal effect. An outline of the steps:
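Luminescent readout of luciferin produced by CYP3A4 (20 nM) dealkylation of Luciferin-PPXE, 25 uM (its KM). NADPH-driven reaction ran 60 min at RT after 10 min compound preincubation; data scaled to 57 uM ketoconazole as 100% inhibition.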
Background: In qHTS, concentration-response curves come from the screen itself.

The target is the same in assay [2]. The assay can be described thus: qHTS Assay for Activators of Cytochrome P450 3A4 (AID 885). Further: nearly all actives have a fitted effect of over 65% in size. An outline of the steps: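 Using 20nM recombinant human CYP3A4 in potassium phosphate (200mM), substrate Luciferin-PPXE at 25uM, luminescent luciferin detection followed a 60-min RT NADPH reaction; data scaled to 57 uM ketoconazole.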
A short description of assay [3]: Confirmation and Secondary Assay for Modulators of Hemoglobin Beta Chain Splicing at IVS2 654 locus (AID 910).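 Further: HeLa cells stably carrying EGFP split by mutant beta-globin IVS2-654 intron; % of control where 0% means no effect.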 An outline of the steps: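 HeLa cells stably expressing EGFP interrupted by β-globin IVS2-654 intron, seeded overnight in Opti-MEM/2% FCS, then treated 2 days at 37 °C. Restored splicing read as total peak GFP intensity per well by laser scanning cytometry (488 nm excitation, 500–520 nm emission); 500 nM antisense PNA as control.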

Assay [4] can be described thus: Confirmation and Secondary Assay for Modulators of Hemoglobin Beta Chain Splicing at IVS2 705 locus (AID 930).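 Further: HeLa cells stably expressing the EGFP-705 splicing reporter; GFP fluorescence per well restored by corrected splicing of the IVS2-705 intron in EGFP; % of control where 0% means no effect.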 The procedure, abridged:
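Stable HeLa line with EGFP disrupted by mutant beta-globin intron 2 (705). Overnight attachment, then 2 days of compound at 37C, 5% CO2. Signal: peak GFP intensity summed over objects 5-250 µm.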

Assay [5] is described as follows: qHTS Assay for Lipid Storage Modulators (AID 1519; calls by dose curve; on activity change, negative = inhibition: on the % scale 0 is the no-effect control and ±100 the full control effect). Conditions: Drosophila S3 cells, BODIPY lipid droplet/cell ratio, laser cytometry, cells loaded with oleic acid; for activity change, negative = inhibition: at 57.5 µM (top of the series). An outline of the steps: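 Cells seeded at 5,000 per well were treated with compounds over a concentration series and loaded with oleic acid (400 uM, as added). Lipid droplet fluorescence (488 nm excitation, 500-530 nm channel) was read by laser-scanning cytometry and normalized to 20 uM Triacsin C.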

Assay [6] addresses Ubiquitin carboxyl-terminal hydrolase 1 (Homo sapiens) (UniProt O94782). The assay can be described thus: Inhibitors of USP1/UAF1: Pilot qHTS (AID 504865). Further: nearly all actives have a fitted effect of over 35% in size. Further: potency means the concentration at half of the fitted maximal effect. The procedure, abridged: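 USP1/UAF1 complex at 1 nM preincubated 15 min at room temperature with compound, then Ub-Rho substrate added at 150 nM final. Fluorescence (480/540 nm) read kinetically in 50 mM HEPES pH 7.8, 0.5 mM EDTA, 1 mM TCEP, 0.1 mg/ml BSA, 0.01% Tween-20.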

Assay [7] addresses Rap guanine nucleotide exchange factor 3 (Homo sapiens) (UniProt O95398). The assay can be described thus: Confirmatory qHTS for agonist of cAMP-regulated guanine nucleotide exchange factor 3 (EPAC1) (AID 1645881).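 Further: EPAC1 catalysed release of BODIPY-GDP from Rap1B seen as fluorescence loss; 100% = effect of cAMP agonist control; nearly all actives have a fitted effect of over 75% in size.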
Assay [8] has as its target Rap guanine nucleotide exchange factor 4 (Homo sapiens) (UniProt Q8WZA2). The assay can be described thus: Confirmatory qHTS for agonist of cAMP-regulated guanine nucleotide exchange factor 4 (EPAC2) (AID 1645884).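 Further: nucleotide exchange releases bodipy-GDP from Rap1 and this lowers its fluorescence; on the % scale 0 is the no-effect control and ±100 the full control effect; nearly all actives have a fitted effect of over 65% in size.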
Assay [9] has the same target. The assay can be described thus: Confirmatory qHTS for antagonist of cAMP-regulated guanine nucleotide exchange factor 4 (EPAC2) (AID 1645885). Further: nearly all actives have a fitted effect of over 25% in size. Further: potency means the concentration at half of the fitted maximal effect. On activity change, negative = inhibition: on the % scale 0 is the no-effect control and ±100 the full control effect.
Assay [10] concerns the target Rap guanine nucleotide exchange factor 3 (Homo sapiens) (UniProt O95398). The assay can be described thus: Confirmatory qHTS for antagonist of cAMP-regulated guanine nucleotide exchange factor 3 (EPAC1) (AID 1645880).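 Further: plate controls were DMSO only for no effect and full effect of the ATA control for full effect; nearly all actives have a fitted effect of over 55% in size.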 The procedure, abridged: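 Released BODIPY-GDP fluoresces less than Rap1-bound BODIPY-GDP; the signal is followed at 480/540 nm at 5-min intervals over 30 min, after 5 min at room temperature. Reactions contain 100 nM EPAC1, 250 nM RAP1B-BODIPY-GDP and 50 uM GDP; results are normalized to ATA and DMSO.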

Assay [11] in a line: AP1 Signaling Pathway (AID 357; active means well fitted curve in either direction with a large enough effect, not every such curve was filed as active;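 further: ME-180 reporter cells stimulated with EGF at its EC50 level; on the % scale 0 is the no-effect control and ±100 the full control effect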). Conditions: ME-180 AP-1-bla reporter, EGF-induced, beta-lactamase ratio, 5 h; at 7.69 µM (top of the series) unless noted. The procedure, abridged:
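Titration-series screen for positive or negative modulators of EC50 EGF-induced signaling in ME-180 cells carrying an AP-1-driven beta-lactamase reporter. After 5 hours at 37 degrees Celsius, CCF4 460nm/530nm emission ratio gave %Activity; AC50 values derived.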

Assay [12] concerns the target Cytochrome P450 1A2 (Homo sapiens) (UniProt P05177). The assay can be described thus: p450-cyp1a2 (AID 410; calls by dose curve; further: potency means the concentration at half of the fitted maximal effect). An outline of the steps:
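Read-out is luminescence from luciferin produced by CYP1A2 demethylation of Luciferin-ME (100uM, at Km). Detection reagent stopped the 60 min NADPH-dependent reaction; signals were normalized to 57 uM furafylline.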

The nature of assay [13]: Stat Signaling Pathway (AID 446; active means well fitted curve in either direction with a large enough effect, not every such curve was filed as active;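 further: ME-180 cervical cancer cells given 40 pM IL-6 alongside compound; SIE-controlled beta-lactamase reporter measured as 460/530 nm FRET emission ratio; on the % scale 0 is the no-effect control and ±100 the full control effect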). Conditions: ME-180 (cervical carcinoma) SIE beta-lactamase reporter, IL-6 stimulated, 5 h; at 7.69 µM (top of the series) unless noted. An outline of the steps:
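Overnight-plated ME-180 cells bearing a STAT Inducible Element beta-lactamase reporter; 5 h co-exposure to compound and 40 pM IL-6; values normalized to 300 pM IL-6 and 125 nM JAK inhibitor controls.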

Assay [14] concerns the target Glucocorticoid receptor (Homo sapiens) (UniProt P04150). The assay can be described thus: GR-EFC Redistribution (AID 451; calls by dose curve; further: potency means the concentration at half of the fitted maximal effect). Conditions: CHO-K1 GR-EFC translocation, beta-gal luminescence, 2 h. An outline of the steps:
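CHO-K1 cells expressing nuclear EA and GR-ED fragments of b-gal; compounds titrated up to 46 uM final, 2 h at 37 C. GR nuclear translocation read as complemented b-gal luminescence after 1 h RT detection.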

Setting [15] is: measured here: cell count channel max response.
Where [16] appears, read: measured here: lipid channel max response.

Cytochrome P450 3A4 (Homo sapiens), sequence (P08684 whole entry, looked up): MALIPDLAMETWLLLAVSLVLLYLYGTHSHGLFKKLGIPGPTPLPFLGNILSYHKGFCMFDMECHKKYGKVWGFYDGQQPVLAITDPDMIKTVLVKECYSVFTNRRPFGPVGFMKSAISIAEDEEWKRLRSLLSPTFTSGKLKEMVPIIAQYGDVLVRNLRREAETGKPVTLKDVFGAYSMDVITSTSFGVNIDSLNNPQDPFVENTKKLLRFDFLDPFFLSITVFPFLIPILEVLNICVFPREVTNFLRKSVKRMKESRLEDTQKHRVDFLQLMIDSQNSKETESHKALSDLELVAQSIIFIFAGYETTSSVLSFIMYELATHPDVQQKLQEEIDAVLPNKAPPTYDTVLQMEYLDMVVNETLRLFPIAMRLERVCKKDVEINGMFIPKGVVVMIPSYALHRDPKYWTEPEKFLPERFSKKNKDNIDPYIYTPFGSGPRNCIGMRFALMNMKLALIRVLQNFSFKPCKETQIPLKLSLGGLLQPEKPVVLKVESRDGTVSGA
Rap guanine nucleotide exchange factor 3 (Homo sapiens), sequence (O95398 whole entry, looked up): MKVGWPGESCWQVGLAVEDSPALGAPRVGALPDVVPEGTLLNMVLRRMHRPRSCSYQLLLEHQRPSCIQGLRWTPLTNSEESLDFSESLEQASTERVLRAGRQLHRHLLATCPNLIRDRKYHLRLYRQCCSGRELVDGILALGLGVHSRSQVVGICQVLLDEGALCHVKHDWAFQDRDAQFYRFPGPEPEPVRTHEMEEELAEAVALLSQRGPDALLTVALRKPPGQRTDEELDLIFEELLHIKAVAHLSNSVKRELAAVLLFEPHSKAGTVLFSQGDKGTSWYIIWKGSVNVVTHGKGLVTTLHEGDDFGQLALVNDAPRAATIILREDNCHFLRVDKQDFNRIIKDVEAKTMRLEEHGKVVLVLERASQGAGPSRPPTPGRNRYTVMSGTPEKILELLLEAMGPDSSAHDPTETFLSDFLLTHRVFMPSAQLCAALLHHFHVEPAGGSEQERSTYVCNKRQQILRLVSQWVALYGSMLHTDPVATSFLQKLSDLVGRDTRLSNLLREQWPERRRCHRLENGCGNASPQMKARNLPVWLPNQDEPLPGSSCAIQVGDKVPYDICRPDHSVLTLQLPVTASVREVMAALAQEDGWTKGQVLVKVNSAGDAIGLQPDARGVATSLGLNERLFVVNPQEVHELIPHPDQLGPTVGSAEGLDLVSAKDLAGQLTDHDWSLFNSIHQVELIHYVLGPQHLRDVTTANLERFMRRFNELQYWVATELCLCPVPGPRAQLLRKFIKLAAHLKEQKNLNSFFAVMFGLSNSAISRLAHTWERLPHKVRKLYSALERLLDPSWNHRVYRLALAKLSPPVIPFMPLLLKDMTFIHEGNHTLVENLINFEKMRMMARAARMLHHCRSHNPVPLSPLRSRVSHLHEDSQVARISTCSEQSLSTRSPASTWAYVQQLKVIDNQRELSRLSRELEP
Ubiquitin carboxyl-terminal hydrolase 1 (Homo sapiens), sequence (O94782 whole entry, looked up): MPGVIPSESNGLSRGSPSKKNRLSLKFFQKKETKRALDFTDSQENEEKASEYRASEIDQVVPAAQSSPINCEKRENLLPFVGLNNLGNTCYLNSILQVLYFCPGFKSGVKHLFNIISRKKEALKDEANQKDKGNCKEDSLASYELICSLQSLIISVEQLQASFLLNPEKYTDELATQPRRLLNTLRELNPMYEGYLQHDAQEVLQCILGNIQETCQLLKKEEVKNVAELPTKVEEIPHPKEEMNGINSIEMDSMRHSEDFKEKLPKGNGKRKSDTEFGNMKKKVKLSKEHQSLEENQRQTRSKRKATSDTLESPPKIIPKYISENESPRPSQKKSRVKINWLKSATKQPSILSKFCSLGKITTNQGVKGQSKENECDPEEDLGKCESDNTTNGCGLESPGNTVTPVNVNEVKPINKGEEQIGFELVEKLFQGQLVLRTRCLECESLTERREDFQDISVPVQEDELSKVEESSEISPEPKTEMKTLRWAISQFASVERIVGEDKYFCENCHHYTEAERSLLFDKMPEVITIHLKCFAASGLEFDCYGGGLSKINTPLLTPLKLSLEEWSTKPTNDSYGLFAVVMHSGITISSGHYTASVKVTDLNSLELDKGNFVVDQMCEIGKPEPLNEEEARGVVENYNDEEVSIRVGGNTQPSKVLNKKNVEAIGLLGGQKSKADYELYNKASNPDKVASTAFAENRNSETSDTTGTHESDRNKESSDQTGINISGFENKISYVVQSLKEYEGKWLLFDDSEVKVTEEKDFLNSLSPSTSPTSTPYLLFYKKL
Rap guanine nucleotide exchange factor 4 (Homo sapiens), sequence (Q8WZA2 whole entry, looked up): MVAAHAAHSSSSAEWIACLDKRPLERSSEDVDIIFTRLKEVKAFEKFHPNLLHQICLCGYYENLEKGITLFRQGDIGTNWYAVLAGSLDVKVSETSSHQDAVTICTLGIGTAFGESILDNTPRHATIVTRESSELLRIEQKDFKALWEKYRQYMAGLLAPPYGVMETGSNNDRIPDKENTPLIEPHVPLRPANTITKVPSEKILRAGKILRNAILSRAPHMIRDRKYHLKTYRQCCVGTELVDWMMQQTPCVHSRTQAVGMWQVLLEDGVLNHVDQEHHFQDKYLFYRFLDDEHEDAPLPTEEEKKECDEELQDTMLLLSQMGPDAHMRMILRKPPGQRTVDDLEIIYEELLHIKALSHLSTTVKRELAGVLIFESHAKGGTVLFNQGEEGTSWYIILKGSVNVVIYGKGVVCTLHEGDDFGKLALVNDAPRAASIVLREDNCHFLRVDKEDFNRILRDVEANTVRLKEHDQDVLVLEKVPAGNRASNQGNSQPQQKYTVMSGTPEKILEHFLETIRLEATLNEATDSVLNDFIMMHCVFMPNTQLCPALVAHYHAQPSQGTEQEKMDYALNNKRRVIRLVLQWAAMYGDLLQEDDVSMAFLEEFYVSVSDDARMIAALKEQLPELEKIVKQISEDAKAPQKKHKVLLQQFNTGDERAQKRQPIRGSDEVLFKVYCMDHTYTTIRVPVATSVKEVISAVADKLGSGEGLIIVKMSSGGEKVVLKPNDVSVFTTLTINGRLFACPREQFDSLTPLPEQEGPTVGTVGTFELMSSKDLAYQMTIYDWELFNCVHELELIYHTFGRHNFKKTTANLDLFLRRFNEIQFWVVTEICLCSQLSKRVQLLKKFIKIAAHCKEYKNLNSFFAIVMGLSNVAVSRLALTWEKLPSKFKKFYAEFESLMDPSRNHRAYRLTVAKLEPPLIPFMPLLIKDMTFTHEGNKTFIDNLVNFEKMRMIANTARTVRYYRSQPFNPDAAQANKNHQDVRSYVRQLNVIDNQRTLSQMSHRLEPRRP
Glucocorticoid receptor (Homo sapiens), sequence (P04150 whole entry, looked up, the tested form may be a part): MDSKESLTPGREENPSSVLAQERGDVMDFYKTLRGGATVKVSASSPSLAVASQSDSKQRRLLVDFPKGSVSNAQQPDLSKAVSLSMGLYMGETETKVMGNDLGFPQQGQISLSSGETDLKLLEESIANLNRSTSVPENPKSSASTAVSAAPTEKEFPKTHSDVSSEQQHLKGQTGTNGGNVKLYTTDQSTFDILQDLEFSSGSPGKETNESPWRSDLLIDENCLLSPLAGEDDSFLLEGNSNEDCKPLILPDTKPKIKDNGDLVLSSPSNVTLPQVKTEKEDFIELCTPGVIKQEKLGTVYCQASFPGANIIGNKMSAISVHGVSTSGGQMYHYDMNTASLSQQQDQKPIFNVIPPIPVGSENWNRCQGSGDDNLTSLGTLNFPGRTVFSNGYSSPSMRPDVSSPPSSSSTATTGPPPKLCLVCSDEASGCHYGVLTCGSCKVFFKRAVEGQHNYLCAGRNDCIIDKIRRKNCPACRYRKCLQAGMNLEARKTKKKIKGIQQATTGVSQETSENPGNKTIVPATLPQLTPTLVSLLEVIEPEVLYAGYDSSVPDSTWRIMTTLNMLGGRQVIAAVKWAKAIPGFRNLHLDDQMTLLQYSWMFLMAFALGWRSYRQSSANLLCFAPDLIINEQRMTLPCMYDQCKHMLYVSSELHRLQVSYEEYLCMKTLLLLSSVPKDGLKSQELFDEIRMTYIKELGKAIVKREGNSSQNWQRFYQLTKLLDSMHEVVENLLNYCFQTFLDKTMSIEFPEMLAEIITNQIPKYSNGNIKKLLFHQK
Cytochrome P450 1A2 (Homo sapiens), sequence (P05177 whole entry, looked up): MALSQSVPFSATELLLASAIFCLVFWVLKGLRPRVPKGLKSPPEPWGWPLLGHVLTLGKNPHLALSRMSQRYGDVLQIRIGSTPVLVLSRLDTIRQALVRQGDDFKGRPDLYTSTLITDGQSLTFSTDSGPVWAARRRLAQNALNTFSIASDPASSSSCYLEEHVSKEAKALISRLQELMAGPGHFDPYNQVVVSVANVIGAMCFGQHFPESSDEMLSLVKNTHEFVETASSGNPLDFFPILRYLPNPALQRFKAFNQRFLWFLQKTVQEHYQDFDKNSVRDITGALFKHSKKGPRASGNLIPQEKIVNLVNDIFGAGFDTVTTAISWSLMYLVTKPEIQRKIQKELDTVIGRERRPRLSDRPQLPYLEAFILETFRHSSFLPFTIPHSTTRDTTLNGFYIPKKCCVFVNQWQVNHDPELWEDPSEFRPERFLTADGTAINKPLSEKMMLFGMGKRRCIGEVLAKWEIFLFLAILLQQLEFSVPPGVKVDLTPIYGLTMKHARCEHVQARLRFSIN

Turning to `C=CC(C1=CC(=O)C(OC)=CC1=O)c1ccccc1` (stereo unspecified), the Potency in assay [1] was 20 µM (active); in assay [6], 56.2 µM (active); in [9] it was 31.2 µM (active). In addition, the Potency result in assay [2], in [3], in assay [7] and in [8] was “inactive” in each case. Also, the molecule was called inactive in [4]. For the same molecule, the activity change, negative = inhibition in assay [5] was -14.6% (inactive). In addition, the max response in assay [5] (setting [15]) is -0.41%; in assay [5] (setting [16]), -12.3%.
As to `CC(=O)Oc1ccc2c(c1C(C)C)CCC1C(C)(C)CCC[C@@]21C` (stereo partly specified), the Potency result in assay [2], in assay [3], in [10], in assay [7], in assay [8] and in [9] was “inactive” each time. For the same molecule, the call in [4] was inactive. Besides, the activity change, negative = inhibition in assay [5] is 2.03% (inactive). The figures for the max response in assay [5] (setting [15]) and in [5] (setting [16]) were 13.7% and 20.3%, respectively.
`CC1=CC2C(CC1=O)C(C)=CCC2C(C)C` (stereo unspecified): the Potency result in [1], in assay [3], in [6], in [10], in assay [7] and in assay [8] was “inactive” each time. The result in assay [4] was inactive. For the same molecule, the activity change, negative = inhibition in assay [5] was 1.38% (inactive). The max response in assay [5] (setting [15]) was found to be 3.62%; in [5] (setting [16]), 5.28%. In addition, the Potency in assay [9] was 39.3 µM (active).
Take `COC(=O)CCCOc1ccc(Cl)cc1Cl`: the Potency result in assay [1], in assay [3], in assay [6], in assay [10], in assay [7] and in assay [8] was “inactive” in each case. In [5], the activity change, negative = inhibition is 5.51% (inactive). The max response stood at 14% in [5] (setting [15]) and 23% in assay [5] (setting [16]).
For `COC(=O)c1c(OC)cc2c(c1C)Oc1c(Cl)c(O)c(Cl)c(C)c1C(=O)O2`, the values for the Potency in assay [1], in assay [6] and in assay [9] were 1.58 µM (active), 56.2 µM (active) and 8.79 µM (active), respectively. Also, the Potency result in assay [2], in assay [7] and in [8] was “inactive” throughout. The call in assay [4] was inactive. Moreover, in assay [5], the activity change, negative = inhibition is 6.08% (inactive). In addition, the max response in assay [5] (setting [15]) is -4.22%; in [5] (setting [16]) it was -5.08%.
For `C[n+]1cccc(C(=O)[O-])c1`, the Potency entry in assay [1], in assay [3] and in assay [6] was “inactive” each time. Moreover, the outcome in [4] was inactive. In assay [5], the activity change, negative = inhibition was 6.06% (inactive). Moreover, the max response was -1.12% in [5] (setting [15]) and 2.73% in [5] (setting [16]).
As to `NC(=NCc1ccc(Cl)c(Cl)c1)NC(=O)c1nc(Cl)c(N)nc1N`, the activity change, negative = inhibition was -11.5% [at 38 µM] (inactive) in [11] and 0.442% (inactive) in [5]. The Potency was 10 µM (active) in assay [12] and > 46 µM (inactive) in [14]. Also, in assay [13], the activity, negative = inhibition is 5.12% [at 38 µM] (inactive). Further, in assay [2], the Potency result was “inactive”. Besides, the max response in [5] (setting [15]) is -3.02%; in assay [5] (setting [16]), -2.51%.
